Results as given in PubChem BioAssay AID1851 (National Center for Advancing Translational Sciences (NCATS), 2009).
The whole screen tested about 16,000 compounds, of which about 2,600 (16%) were called active. Another 20% or so got no clear call; they are omitted. The list is a sample of the results. Unmarked numbers belong to inactive results. Calls come from the whole dose curve; as a rule, active = well fitted curve in the direction sought with a large enough effect; inconclusive = small, poorly fitted or top-dose-only effect, or effect the other way; inactive = no such curve, though single readings can be large or run the other way.

Target: Cytochrome P450 2D6 (Homo sapiens) (UniProt P10635)
Sequence (P10635 whole entry, looked up): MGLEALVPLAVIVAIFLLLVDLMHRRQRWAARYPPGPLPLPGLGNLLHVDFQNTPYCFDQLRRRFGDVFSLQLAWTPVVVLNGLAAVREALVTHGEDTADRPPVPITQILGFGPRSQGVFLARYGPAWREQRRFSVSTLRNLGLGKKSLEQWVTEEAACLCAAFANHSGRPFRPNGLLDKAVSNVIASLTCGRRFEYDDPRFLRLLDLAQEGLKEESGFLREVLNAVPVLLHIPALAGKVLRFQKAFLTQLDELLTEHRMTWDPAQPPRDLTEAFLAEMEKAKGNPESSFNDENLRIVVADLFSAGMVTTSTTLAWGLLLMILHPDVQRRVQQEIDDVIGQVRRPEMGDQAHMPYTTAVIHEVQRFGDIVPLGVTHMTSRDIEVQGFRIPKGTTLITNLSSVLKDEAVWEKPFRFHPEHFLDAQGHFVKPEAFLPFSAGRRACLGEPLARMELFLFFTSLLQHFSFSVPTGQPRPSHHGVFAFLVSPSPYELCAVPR
Experiment: Cytochrome panel assay with activity outcomes
Details: recombinant CYP, pro-luciferin dealkylation, luminescence, p450-cyp2d6; series mostly up to 57.1 µM
% is set by controls: 0 for no effect and ±100 for the full control effect.

| SMILES | AC50 | activity, negative = inhibition |
| --- | --- | --- |
| CS(=O)(=O)N1CCC2(CC1)CN(C(=O)Nc1ccccc1)C2 | inactive | – |
| COC(Cc1nnc(SC)n1-c1ccc(Cl)cc1)OC | inactive | – |
| CCOC(=O)C1=C(c2ccccc2)OC(N)=C(C#N)C1c1ccc(Cl)s1 (stereo not drawn) | inactive | – |
| Clc1ccccc1-c1nc(N/N=C/c2cccnc2)c2ccccc2n1 | inactive | – |
| COc1ccccc1C(c1nnnn1C(C)(C)C)N1CCN(Cc2ccncc2)CC1 (stereo not drawn) | 2.82 µM (active) | – |
| COc1ccc(C(F)(F)F)cc1N/C=C\c1nnnn1-c1ccccc1 | inactive | – |
| CCCc1nnc(NC(=O)Cn2cnc3ccccc3c2=O)s1 | inactive | – |
| CC(C/C=N/NC(=O)COc1cc(Cl)ccc1Cl)c1ccccc1 (stereo not drawn) | 0.631 µM (active) | – |
| CC(C)NC(=O)N1CCC2(CC1)CCN(C(=O)c1cc(C(F)(F)F)cc(C(F)(F)F)c1)CC2 | inactive | – |
| COc1ncc2nc(-c3ccc(Cl)cc3)c(=O)n(-c3ccccc3)c2n1 | inactive | – |
| C[C@@H]1C[C@H](OC(=O)c2ccccc2O)CC(C)(C)C1 | – | -4.22% [at 25.6 µM] |
| CCOC(=O)Nc1nc(-c2ccccc2)c(C)s1 | – | 1.52% [at 11.4 µM] |
| CS(=O)(=O)N1CCC2(CC1)CN(Cc1nccs1)C2 | inactive | – |
| Cc1c(NC(=O)C(C)N2C(=O)c3ccccc3C2=O)c(=O)n(-c2ccccc2)n1C (stereo not drawn) | inactive | – |
| CC(C)(O)c1cn(-c2nonc2N)nn1 | inactive | – |
| CCOc1ccc(NC(=O)N2CCC(c3ccc(C)cc3)C2)cc1 (stereo not drawn) | inactive | – |
| CCC(C)(C)n1nnnc1C(C(C)C)N(Cc1ccco1)Cc1cc2cc3c(cc2[nH]c1=O)OCO3 (stereo not drawn) | 14.1 µM (active) | – |
| CC(C)NNC(=O)c1ccncc1 | inactive | – |
| Cc1n[nH]c(=O)nc1NCc1ccccc1Cl | inactive | – |
| COc1ccc(C(=O)OC(C)CN2CCN(C)CC2)cc1OC (stereo not drawn) | 3.55 µM (active) | – |
| OC[C@@H](O)CN1CCN(c2ccccc2)CC1 | – | -10.7% [at 25.6 µM] |
| CC1(C)CCC(NC(=O)[C@H](N)CCC(=O)O)CC1 | inactive | – |
| N#Cc1nc(-c2cccs2)oc1NCc1ccccc1 | 4.47 µM (active) | – |
| COc1cccc(Nc2ncc3nc(C)c(=O)n(-c4ccccc4)c3n2)c1 | inactive | – |
| CCCC1(C(=O)OC)C=C2C(=C(c3ccccc3)C(=O)C2C)CN1 (stereo not drawn) | inactive | – |
| CC(C)Nc1nc(Oc2ccc(Cl)cc2)cc(C(F)(F)F)n1 | inactive | – |
| O=C(c1cc(C(F)(F)F)cc(C(F)(F)F)c1)N1CCC[C@@]2(CCN(Cc3nccs3)C2)C1 | inactive | – |
| C#CCCCC(=O)Nc1ccccc1 | 12.6 µM (active) | – |
